hcDAF12 agonist: H. contortus DAF-12 activation, primary screen. HEK293 hcDAF-12 lit1-tk-luc reporter, luminescence; 0% DMSO, 100% Δ7-dafachronic acid. activation, % at 6.8 µM. 1.4% of 370,000 active. AID 652067;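 active = activation above the mean of all tested compounds plus 3 SD, cut at about 5.5% in these data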;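 also: 100% = response to 3 µM Δ7-dafachronic acid high control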
DAX1 inh-1: blocks DAX1 repression of SF-1 activated StAR promoter | HEK293T StAR-luciferase reporter, SF-1/DAX-1 repression relief | AID 652010 | 1.1% of 370,000 active | inhibition, % at 6.8 µM;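 active = inhibition above the mean over all tested compounds plus 3 SD, cut at about 3.6% in these data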;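 also: 0% = DAX-1 cells with DMSO and 100% = cells lacking DAX-1 with DMSO; higher inhibition means more luminescence from relief of DAX-1 repression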
ssDAF-12 act: activates DAF-12 receptor from parasite S. stercoralis; activation, % at 6.8 µM; HEK293 ssDAF-12/GRIP1 lit1-tk-luc reporter, luminescence; % of 3 µM dafachronic acid response; AID 652126; 1% of 370,000 active;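 active = activation above the mean over all tested compounds plus 3 SD, cut at about 0.9% in these data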;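 also: 0% = DMSO-only wells and 100% = 3 µM delta7-dafachronic acid wells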
DAX1 inh-2: NR0B1 (DAX1) inhibition; 0.99% of 340,000 active; HEK293 Gal4-DAX1 luciferase reporter, luminescence; inhibition, % at 6.75 µM; P51843;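 active = inhibition above the mean over all tested compounds plus 3 SD, cut at about 4.2% in these data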;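 also: 0% = DAX1-transfected cells with DMSO and 100% = empty-vector control cells with DMSO; inhibition shows as a rise in luminescence from relieved DAX1 repression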
Target sequence (P51843 207-470 limits assumed): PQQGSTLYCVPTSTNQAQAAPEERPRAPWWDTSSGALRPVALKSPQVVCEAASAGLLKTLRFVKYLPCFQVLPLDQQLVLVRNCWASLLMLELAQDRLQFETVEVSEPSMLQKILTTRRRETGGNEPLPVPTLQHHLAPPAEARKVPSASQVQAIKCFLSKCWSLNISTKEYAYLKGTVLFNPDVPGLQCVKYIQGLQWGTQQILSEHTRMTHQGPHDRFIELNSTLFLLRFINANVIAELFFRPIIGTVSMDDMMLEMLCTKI
hgDAF-12 ag: hgDAF-12 agonism, primary luciferase screen; activation, % at 6.8 µM; AID 687014; 1.8% of 370,000 active; HEK293 GAL4-hgDAF12 UAS-luciferase reporter, agonist luminescence; normalized to butyrate control;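 active = activation above a cutoff set at the mean of all screened compounds plus 3 SD, cut at about 10% in these data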;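 also: 0% = DMSO wells and 100% = sodium butyrate wells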
* hit, by the source's call; . = no result shown. The list is not random: actives were taken first. Their share in the collection is about 4.1%.

SMILES	hcDAF12 agonist	DAX1 inh-1	ssDAF-12 act	DAX1 inh-2	hgDAF-12 ag
O=C(CS(=O)(=O)c1ccc(F)cc1)Nc1nccs1	-1.9	2.1	-1.0	1.1	0.1
CCn1c(SCC(=O)NN=Cc2c(C)nn(-c3ccccc3)c2C)nnc1-c1ccc(OC)c(OC)c1	-1.2	-1.8	-1.9	.	-0.3
CN(C)N1C(N)=C(C#N)C(c2ccccc2)C2=C1CC(C)(C)CC2=O (centres undefined)	1.5	-0.2	-1.2	1.1	0.0
O=C(NCCOc1ccccc1)C1CCCCC1	0.7	4.1*	-1.3	0.6	6.4
CN(Cc1nccn1C)C(=O)c1ccc2nc(Cc3ccccc3F)oc2c1	2.9	0.6	-0.9	1.9	13.0*
COc1cccc(/C=N/N=C(\N)c2nonc2N)c1O	3.0	2.8	-0.2	2.9	12.7*
CCCC1CCC2(CCCN2CCOC(=O)Nc2ccc(F)cc2)CC1 (centres undefined)	-1.4	.	-1.9	.	3.3
C=C(C)CSc1nc2nc(C)c(Br)cc2[nH]1	-0.2	1.5	-1.7	6.0*	4.9
Cc1ccc(S(=O)(=O)N2CCOCC2)cc1NC(=O)CSCc1c(C)noc1C	-1.3	3.6*	-1.3	0.8	0.1
CC(C)NC(=O)c1cc2c(-c3ccc(Cl)cc3)nn(C)c2s1	3.1	0.2	0.4	4.4*	2.4
Cc1ccc(/C=N/N2CCOCC2)s1	1.7	1.5	-0.9	5.6*	-0.4
CCC(C)[C@@H](C(=O)OC)N(Cc1cn(Cc2ccccc2)nn1)S(=O)(=O)c1ccccc1Br (some centres undefined)	-1.2	-0.4	-1.4	.	-1.5
c1ccc2cc3[nH]c(CNc4nc(N5CCOCC5)nc5c4ncn5-c4ccsc4)nc3cc2c1	-5.3	.	-2.2	.	-5.1
Cc1ccc(OCc2nc(-c3ccccc3)no2)c(C)c1	3.6	2.6	0.1	1.6	8.9
O=C(O)c1[nH]c2ccccc2c1C(c1ccccc1)c1c(C(=O)O)[nH]c2ccccc12	3.2	0.6	-0.8	0.0	4.3
CN(CCO)c1cccc2c1S(=O)(=O)N(Cc1cn(Cc3ccccc3C(F)(F)F)nn1)Cc1ccccc1O2	-2.6	-0.6	-0.9	.	-2.1
C[C@H]1C(=O)N(C)CCN1C(=O)c1ccc(OC2CCN(CCc3ccccc3)CC2)cc1	0.0	-0.1	-1.8	0.2	-0.8
CCOC(=O)c1c(C)nc2sc3c(=O)n(-c4ccc(OC)cc4)cnc3c2c1-c1ccc(OC)cc1	-0.1	-0.3	-0.9	-0.2	3.6
O=C(O)CSc1nnc2n(-c3ccccc3)c(=O)c3ccccc3n12	-0.7	-0.2	-0.8	5.4*	-2.8
COc1cccc(C(=O)NOCc2ccccc2)c1OC	2.7	4.4*	0.9	0.7	10.3
CCN(CC)c1ccc(C(=O)O)cc1	0.1	0.5	-0.2	-1.3	1.2
O=C(O)[C@@H]1Cc2ccccc2N1	4.1	-0.6	1.0*	3.9	-1.8
O=C1CSC(=S)N1N=Cc1c(O)ccc2ccccc12	4.1	1.5	1.0*	3.0	3.9
CCN(CC)CCCn1c2c(c(SCC(=O)Nc3nc(C)cs3)nc1=O)CCC2	-0.9	1.6	-0.5	-1.0	3.9
COc1ccc(-n2c(SCC(=O)N3CCCCC3C)nnc2-c2ccncc2)cc1 (centres undefined)	-1.9	-0.9	-1.1	.	-1.0
SMILES	hcDAF12 agonist	DAX1 inh-1	ssDAF-12 act	DAX1 inh-2	hgDAF-12 ag
COc1ccc(C(C#N)=Cc2ccc(NC(C)=O)cc2)cc1	-0.3	3.7*	-1.1	1.4	6.3
COc1ccccc1/C=C/C=N/NC(=O)c1cccs1	1.6	0.7	0.0	7.2*	9.7
COc1ccc(/C=N/N=C(\N)c2nonc2N)cc1OC	0.5	1.8	-1.2	3.4	8.6
c1ccc(-c2cccc(-c3ccccc3)n2)cc1	-1.7	0.3	-1.6	1.9	0.0
CC(c1nc2ccccc2[nH]1)n1c(-c2ccncc2)nc2ccccc21 (centres undefined)	-0.9	-0.1	-0.7	.	1.3
Cn1nc(-c2ccc(Cl)cc2)c2cc(C(=O)N3CCCC3)sc21	3.5	0.4	-0.2	-1.7	-0.4
Cc1ccc(Nc2nc(N)nc(CSC(=S)N3CCOCC3)n2)cc1	2.2	1.9	-0.3	0.3	8.9
CC(=O)Nc1sc2c(c1C#N)CCCCC2	-0.8	-0.3	-1.3	0.3	1.4
Oc1ccc(Nc2nc(-c3cccnc3)cs2)cc1	.	.	.	-0.3	.
O=C(N/N=C/C1CCCCC1)c1ccccn1	6.3*	3.5	0.0	0.1	12.2*
O=C(Cc1ccccc1)NNc1ccc2ccccc2c1	5.9*	2.0	-0.2	3.0	0.8
COc1ccc2c(c1)[C@@]1(OCCC=C[C@H]1C)C(=O)N2Cc1ccc(F)cc1	-1.6	-0.3	-1.0	.	1.3
Cc1ccc(C(=O)Nc2cccc(-c3ccc(N4CCOCC4)nn3)c2)cc1C	0.8	1.6	-0.2	-2.0	5.7
N/C(=N\O)c1ccc(Oc2ccccc2Cl)c([N+](=O)[O-])c1	-0.9	-0.8	-1.9	5.4*	2.6
c1ccc2cc(Cn3ccc4ccc(-c5ccc6cc[nH]c6c5)cc43)ccc2c1	2.7	-0.6	1.2*	.	0.0
Cc1c(C(=O)N2CCN(C3CCS(=O)(=O)C3)CC2)oc2ccc(Cl)cc12 (centres undefined)	2.9	-0.1	-1.2	-0.1	1.2
O=C(CN(Cc1ccc(F)cc1)C(=O)CCC(=O)Nc1nccs1)NCc1ccc(F)cc1	-3.0	-0.5	-1.5	4.6*	-2.4
Cc1ccc2nc(-c3cccc(Cl)c3)c(Cc3cccc(Cl)c3)n2c1	2.4	3.4	-0.3	.	10.2
Cc1ccc(-c2noc(/C=C/c3ccccc3)n2)cc1	0.4	0.6	-1.1	1.9	1.9
CCN(CC)C(=O)CC[C@@H]1CC[C@]2(CCCN(Cc3cccc4ccccc34)C2)O1	-2.7	-0.6	-1.6	.	0.7
Cc1ccccc1NC(=O)Nc1nc2ccc(S(C)(=O)=O)cc2s1	1.7	-0.1	-1.3	9.0*	7.9
Cc1ccc(-c2cnn3c(N4CCOCC4)cc(C)nc23)cc1	3.9	0.0	-1.1	7.6*	-0.2
C[C@H]1/C=C/CC(=O)N[C@@H](c2ccc3ccccc3c2)[C@@H](C)/C=C/CC(=O)N[C@H]1c1ccc2ccccc2c1	-2.5	-0.7	0.2	.	0.7
COC(=O)c1ccc(NC(=O)Nc2ccc(F)cc2F)cc1	-1.0	0.0	-1.5	-0.1	13.2*
COCC(=O)N1C[C@H]2CON(C)[C@H]2C[C@H]1c1cccc(-c2cc(Cl)cc(Cl)c2)c1	-1.8	-1.2	-1.8	.	-2.0
CN1C(=O)/C(=C/c2ccc(OCc3cccc(F)c3)cc2)NC1=S	-0.7	0.1	1.4*	0.2	-0.9
CCCCNC(=O)C1CCN(S(=O)(=O)N2CCCCCC2)CC1	5.9*	0.5	0.0	-1.3	0.0
C[C@H](CO)N1C[C@H](C)[C@H](CN(C)Cc2cccc(F)c2)Oc2ncc(C3=CCCC3)cc2C1=O	-0.5	-1.3	-0.7	.	3.8
CC1=CC(C2CC(=O)N(c3ccc(C)cc3)C2=O)CC2C(=O)N(c3ccc(C)cc3)C(=O)C12 (centres undefined)	-1.2	0.1	-2.1	1.1	-0.4
